From PubChem BioAssay AID504847 (National Center for Advancing Translational Sciences (NCATS), 2011)
The campaign covered roughly 400,000 compounds. About 3,700 (0.93%) were called active. About 3% were inconclusive and are not listed. The entries come from a sample that favours actives as a whole. Unmarked numbers belong to inactive results. Calls follow the shape of the dose curve; as a rule, active = well fitted inhibition curve with a large enough effect; inconclusive = small, poorly fitted or top-dose-only effect, or another doubt; inactive = no such curve, though single readings can be large or run the other way. Where a SMILES comes first, the peptide text is derived from it. Side-chain parts run from the residue outwards. [ ]: non-standard residue; d: D form. The star is where a group is joined. X1 = CCC(C)C(N)C1=NC(C(=O)*)CS1; Orn = NCCC[CH](N)C(=O)O
% is scaled to controls: 0 for no effect and ±100 for the full control effect; potency is read from the fitted curve at half-maximal effect.

What follows are compounds tested against Vitamin D3 receptor (Homo sapiens) (UniProt P11473) (assay: Inhibitors of the vitamin D receptor (VDR): qHTS). Conditions: VDR-SRC2-3 peptide fluorescence polarization, 2 h; max response, negative = inhibition: stronger effect = lower value.
Chain of Vitamin D3 receptor (Homo sapiens) (P11473 whole entry, looked up): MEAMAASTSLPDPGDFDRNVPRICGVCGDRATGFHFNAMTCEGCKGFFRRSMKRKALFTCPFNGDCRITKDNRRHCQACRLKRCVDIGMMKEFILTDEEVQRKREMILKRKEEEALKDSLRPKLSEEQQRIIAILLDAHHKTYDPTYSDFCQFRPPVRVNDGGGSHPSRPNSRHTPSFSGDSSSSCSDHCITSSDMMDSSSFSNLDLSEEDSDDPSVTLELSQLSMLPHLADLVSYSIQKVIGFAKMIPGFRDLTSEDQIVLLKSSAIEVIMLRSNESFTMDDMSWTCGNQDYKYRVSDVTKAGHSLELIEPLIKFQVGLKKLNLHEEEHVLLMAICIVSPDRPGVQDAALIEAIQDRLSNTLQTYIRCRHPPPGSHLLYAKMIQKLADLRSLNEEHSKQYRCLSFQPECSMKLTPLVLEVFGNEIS
In short: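 FP read-out; VDR + SRC2-3 coactivator peptide; 23 nl compound by pintool; 2 h RT incubation; reagents held at 4 deg C, protected from light.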
Work on Cc1cccc(-n2ccnc2SCC(=O)Nc2cccc3ccccc23)c1C yielded a max response, negative = inhibition of 21%. Cc1cccc(C=CC(=O)c2ccc(Cl)cc2)c1 was tested, and the Potency was 20 µM (active). COc1cc(OC)c(C(=O)Nc2ccc(N(C)C)cc2)cc1OC was tested, and the max response, negative = inhibition was -2.21%. CCCCOc1ccc(CN2C(=O)C(=O)c3cc(Br)cc(C)c32)cc1OC was tested, and the Potency was 14.1 µM (active). For COc1ccccc1N1CCN(/N=C\C(Br)=C\c2ccccc2)CC1, the Potency was 44.7 µM (active). In the case of O=C(Nc1cccc(-c2nc3ccccc3o2)c1)c1cccc(Br)c1, the max response, negative = inhibition is reported as 4.46%. Cc1csc(-c2coc3cc(O[C@@H]4O[C@H](CO)[C@@H](O)[C@@H](O)[C@H]4O)ccc3c2=O)n1 gave a max response, negative = inhibition of 9.43%. For O=C(Cc1ccccc1)Nc1sc2c(c1C(=O)Nc1ccc(Br)cc1)CCC2, the max response, negative = inhibition was 1.17%. For Cc1cc(C)cc(C(=O)NC2C(=O)N3C(C(=O)O)=C(CSc4nnc(C)s4)CSC23)c1 (stereo not given), the Potency was 79.4 µM (active). For COc1ccccc1OCCC(=O)OCC(=O)NCc1ccccc1, the max response, negative = inhibition was -14.2%. CCOC(=O)c1c(NC(=O)COc2cc(C)ccc2C(C)C)sc(C)c1C was tested, and the Potency was 39.8 µM (active). CCOc1ccc(NC(=O)c2c(NCc3cccc(OC)c3OC)sc3c2CCC3)cc1 was tested, and the max response, negative = inhibition was -0.323%. In the case of CN(C)c1ccc(N/C=C/C(=O)C(F)(F)F)cc1, the Potency is reported as 25.1 µM (active). Cc1ccc(-c2cc(-c3coc4ccccc4c3=O)c3c(n2)-c2cc(Cl)ccc2OC3)cc1 showed a max response, negative = inhibition of 2.47%. For Cc1ccc(SCC(=O)N2CCN(c3ccc(F)cc3)CC2)cc1, the max response, negative = inhibition was 9.21%. For Cc1ccc(-n2c(SCC(=O)c3ccccc3)nc3c([nH]c4ccccc43)c2=O)cc1, the max response, negative = inhibition was 23.5%. In the case of Cc1cccc(CSc2nc3ccncc3n2CC(=O)N(C)C2CCCCC2)c1, the max response, negative = inhibition is reported as -0.866%. COCCNC(=O)CSc1c(C)cnc2c1c(=O)n(C)c(=O)n2C showed a max response, negative = inhibition of 8.06%. In the case of O=[N+]([O-])c1c(NCCO)cc(Sc2nc3ccccc3s2)c2nonc12, the Potency is reported as 14.1 µM (active). O=c1c(=O)n(Cc2c(F)cccc2Cl)ccn1Cc1ccccc1 showed a max response, negative = inhibition of -1.19%. In the case of Cc1ccccc1NC(=O)Cn1c(=O)n(CCc2ccccc2)c(=O)c2ccccc21, the max response, negative = inhibition is reported as -10.9%. COc1ccc(NC(=O)Cn2c(=O)n(CCC(C)C)c(=O)c3cccnc32)cc1Cl was tested, and the max response, negative = inhibition was 11.2%. With COc1cc(/C=C2/C(=O)NN(c3ccc(F)cc3)C2=O)cc([N+](=O)[O-])c1O the max response, negative = inhibition was -24.2%. COc1ccc(CC(=O)NCC(=O)N/N=C/c2cc(Br)ccc2OC)cc1 showed a max response, negative = inhibition of 13.7%. In the case of CCOc1ccc(C(=O)CCN2CCOCC2)cc1, the Potency is reported as 50.1 µM (active). For Cc1nn2c(=O)cc(COC(=O)c3cccc(NC(=O)COc4ccccc4Cl)c3)nc2s1, the max response, negative = inhibition was 9.23%. Compound Cc1ccccc1CCNC(=O)C1CCN(c2nc3ccccc3nc2C(F)(F)F)CC1 has a max response, negative = inhibition of 5.88%. CCOC(=O)c1cc2c(=O)n3ccccc3nc2n(CCCOC)c1=NC(=O)C(C)(C)Oc1ccc(Cl)cc1 showed a max response, negative = inhibition of -19.6%. Work on Cc1ccc(S(=O)(=O)c2nc(-c3cccs3)oc2N2CCCCC2)cc1 yielded a max response, negative = inhibition of 28.2%. Compound CCc1nn(CC(=O)N2CCN(c3ccc(Cl)cc3)CC2)c(=O)c2cc3occc3n12 has a max response, negative = inhibition of 22.3%. For CCOc1ccc(N(CC)C(=O)c2noc3c2COc2ccc(C)cc2-3)cc1, the max response, negative = inhibition was 8.55%. Work on O=c1cc2nc(-c3ccccc3)nc(SCCOc3ccc(Cl)cc3)n2[nH]1 yielded a max response, negative = inhibition of 11.1%. CCCCc1ccc(NC(=O)CN2C(=O)NC(Cc3ccccc3)C2=O)cc1 (stereo not given) was tested, and the max response, negative = inhibition was 3.7%. For CC(=O)OC1CCC2(O)CC1(C)CCC1C2CC1(C)C (stereo not given), the max response, negative = inhibition was -16.3%. In the case of N#Cc1c(-c2ccc(F)cc2)nc(-c2ccccc2)[nH]c1=O, the max response, negative = inhibition is reported as 13.1%. O=C(c1ccc(CSc2ccccc2)cc1)N1CCCCCC1 was tested, and the max response, negative = inhibition was -7.06%. CCC(C)C(N)C1=NC(C(=O)NC(CC(C)C)C(=O)NC(CCC(=O)O)C(=O)NC(C(=O)NCCCCC2NC(=O)C(CC(N)=O)NC(=O)C(CC(=O)O)NC(=O)C(Cc3cnc[nH]3)NC(=O)C(Cc3ccccc3)NC(=O)C(C(C)CC)NC(=O)C(CCCN)NC2=O)C(C)CC)CS1 (stereo not drawn) (cyclo(DNK([Ile-Glu-Leu-X1])[Orn]IFH); configuration not given here) was tested, and the max response, negative = inhibition was -26.4%. Cc1ccc(C)c(NC(=O)C2CCCN(S(=O)(=O)c3cn(C)cn3)C2)c1 (stereo not given) gave a max response, negative = inhibition of 2.5%. Work on CCOC(=O)Cc1csc(SCC(=O)Nc2ccc(C)cc2F)n1 yielded a max response, negative = inhibition of -24.6%. CCOC(=O)C1=NO[C@@]2(C=C(Br)C(=O)[C@H]3O[C@H]32)C1 was tested, and the Potency was 11.2 µM (active). Work on COc1ccc(CCN2C(=O)c3oc4cc(C)cc(C)c4c(=O)c3C2c2ccccc2F)cc1OC (stereo not given) yielded a max response, negative = inhibition of 4.42%. Work on COc1ccc(S(=O)(=O)Nc2ccccc2C(=O)N2CCCC2)cc1C yielded a max response, negative = inhibition of 4.61%. For CCOC(=O)C1Sc2[nH]c(=O)sc2C(c2ccc(Cl)cc2)C1C(=O)OCC (stereo not given), the Potency was 79.4 µM (active). Compound COc1ccc2[nH]c3c(c2c1)CCN(C(=O)CCC1CCCC1)C3c1ccc(F)cc1 (stereo not given) has a max response, negative = inhibition of 12.3%. Cc1cccc(C(=O)Nc2ccc(C(=O)/C=C/c3cccs3)cc2)c1 was tested, and the max response, negative = inhibition was 5.44%. In the case of O=C(c1ccco1)N1CCC2(CC1)CN(c1ncccn1)C2, the max response, negative = inhibition is reported as -6.75%. With COc1ccc(N(C(=O)c2cccnc2)S(=O)(=O)c2ccc(OC)c(OC)c2)cc1 the max response, negative = inhibition was 2.95%. In the case of COc1cc(/C=C2/C(=O)ON=C2C)ccc1OCc1cccc(F)c1, the Potency is reported as 25.1 µM (active). For CCOc1ccc(NC(=O)CN(Cc2ccccc2)S(=O)(=O)c2ccc(Cl)cc2)cc1, the max response, negative = inhibition was 3.79%. O=C(Cn1cnc2c(OCc3ccccc3)ncnc21)NCCCn1ccnc1 showed a max response, negative = inhibition of 6.56%. With COc1ccnc2c1c(=O)n(Cc1cccc(F)c1)c(=O)n2C the max response, negative = inhibition was 0.374%. With COc1ccc(C2Nc3ccc(NC(=O)COC(C)=O)cc3C(=O)N2Cc2ccccc2)cc1COc1ccc(NC(C)=O)cc1 (stereo not given) the max response, negative = inhibition was -2.53%. O=C(c1cccnc1)N(Cc1ccccc1)C(=O)c1cccnc1 showed a max response, negative = inhibition of -6.19%. In the case of CCn1c(CNC(=O)c2ccc(OC)c(OC)c2)nnc1SCC(=O)Nc1ccccc1, the max response, negative = inhibition is reported as 2.26%. With Cc1ccc(CS(=O)(=O)c2ncc(Cl)c(C(=O)Nc3nnc(C)s3)n2)cc1 the Potency was 25.1 µM (active).
